Experiment [1] concerns the target Protein kinase C alpha type (Homo sapiens) (UniProt P17252). Conditions: at 1 µM.
For experiment [2] the target is unchanged. Conditions: at 10 µM.
The target in experiment [3] is Protein kinase C beta type (Homo sapiens) (UniProt P05771). Conditions: at 1 µM.
Experiment [4] has the same target. Conditions: at 10 µM.
Experiment [5] has as its target Protein kinase C gamma type (Homo sapiens) (UniProt P05129). Conditions: at 1 µM.
Experiment [6] shares this target. Conditions: at 10 µM.
For experiment [7], the target named is Protein kinase C delta type (Homo sapiens) (UniProt Q05655). Conditions: at 1 µM.
For experiment [8] the target is unchanged. Conditions: at 10 µM.
Experiment [9] concerns the target Protein kinase C beta type (Homo sapiens) (UniProt P05771). Conditions: at 1 µM. The source holds these as a separate data set.
Experiment [10] shares this target. Conditions: at 10 µM. This is another data set of the same source.

Each structure is given as a SMILES string.

Protein kinase C beta type (Homo sapiens), sequence (P05771 2-671 limits assumed): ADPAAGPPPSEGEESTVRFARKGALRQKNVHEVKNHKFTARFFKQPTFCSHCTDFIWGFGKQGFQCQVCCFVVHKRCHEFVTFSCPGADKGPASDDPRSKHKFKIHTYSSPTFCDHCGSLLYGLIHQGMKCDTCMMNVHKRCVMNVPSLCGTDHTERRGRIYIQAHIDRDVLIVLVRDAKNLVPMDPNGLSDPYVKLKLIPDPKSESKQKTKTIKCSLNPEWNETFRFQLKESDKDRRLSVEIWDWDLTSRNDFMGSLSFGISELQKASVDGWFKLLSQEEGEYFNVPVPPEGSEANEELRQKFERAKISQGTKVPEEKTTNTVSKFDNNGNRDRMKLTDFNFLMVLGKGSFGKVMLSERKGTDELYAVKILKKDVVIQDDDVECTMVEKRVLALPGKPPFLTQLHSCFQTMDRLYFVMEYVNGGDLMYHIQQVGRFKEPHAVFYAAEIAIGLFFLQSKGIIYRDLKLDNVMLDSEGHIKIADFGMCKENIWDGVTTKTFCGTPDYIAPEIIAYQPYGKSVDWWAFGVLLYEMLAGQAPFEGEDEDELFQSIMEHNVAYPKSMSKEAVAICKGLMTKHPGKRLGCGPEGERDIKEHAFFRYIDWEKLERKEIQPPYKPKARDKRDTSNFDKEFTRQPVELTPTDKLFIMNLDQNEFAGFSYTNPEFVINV
Protein kinase C delta type (Homo sapiens), sequence (Q05655 whole entry, looked up): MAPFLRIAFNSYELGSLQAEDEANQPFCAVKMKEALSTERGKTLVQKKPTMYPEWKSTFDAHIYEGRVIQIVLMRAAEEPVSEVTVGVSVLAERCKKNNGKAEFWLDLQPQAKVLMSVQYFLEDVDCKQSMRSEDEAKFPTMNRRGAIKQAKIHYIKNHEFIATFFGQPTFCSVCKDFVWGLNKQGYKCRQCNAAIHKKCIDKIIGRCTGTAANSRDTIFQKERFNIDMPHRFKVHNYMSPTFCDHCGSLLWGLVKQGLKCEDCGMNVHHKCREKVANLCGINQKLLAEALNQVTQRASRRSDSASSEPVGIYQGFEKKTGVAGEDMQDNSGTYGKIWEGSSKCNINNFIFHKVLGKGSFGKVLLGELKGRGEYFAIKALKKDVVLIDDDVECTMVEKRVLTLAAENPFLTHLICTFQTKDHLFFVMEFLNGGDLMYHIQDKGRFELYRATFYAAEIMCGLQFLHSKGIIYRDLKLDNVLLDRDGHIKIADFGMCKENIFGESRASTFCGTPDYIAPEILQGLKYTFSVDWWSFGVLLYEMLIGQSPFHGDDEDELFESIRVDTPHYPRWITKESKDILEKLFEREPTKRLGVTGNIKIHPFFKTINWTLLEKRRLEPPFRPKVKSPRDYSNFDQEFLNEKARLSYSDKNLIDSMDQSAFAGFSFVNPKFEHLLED

As for `NCCNc1ncc(C(N)=O)c(Nc2cccc(C(F)(F)F)c2)n1`, the residual activity worked out at 45% in experiment [1]; 8% in experiment [2]; 106% in experiment [3]; 60% in [4]; 58% in [5]; 11% in [6]. The residual activity in experiment [7] was 75%; in [8], 28%.

For the compound `CC(C)(C)n1nc(Cc2cccc3ccccc23)c2c(N)ncnc21`, the residual activity in [1] turned out to be 93%; in experiment [2], 93%; in experiment [3], 119%; in experiment [4], 97%; in experiment [9] it was 104%; in experiment [10] it was 105%. The residual activity in experiment [5] turned out to be 106%; in [6], 94%; in [7] it was 101%; in [8] it was 106%.

`O=c1cc(N2CCOCC2)oc2c1ccc1ccccc12`: the residual activity was 102% in [1]; 96% in experiment [2]; 104% in experiment [3]; 95% in [4]; 95% in experiment [9]; 92% in experiment [10]. Besides, the values for the residual activity in experiment [7] and in experiment [8] were 100% and 98%, respectively.

With `NC(=O)Nc1sc(-c2ccc(F)cc2)cc1C(N)=O`, the residual activity in [1] is 91%; in experiment [2] it was 54%; in experiment [3], 103%; in experiment [4], 77%; in experiment [9] it was 105%; in [10], 89%. In addition, the residual activity in [7] was determined as 78%; in experiment [8], 31%.

`Cn1sc(=O)n(Cc2ccccc2)c1=O`: the residual activity was found to be 85% in experiment [1]; 3% in experiment [2]; 94% in experiment [3]; 54% in experiment [4]; 89% in experiment [9]; 43% in experiment [10]. Also, the residual activity turned out to be 59% in [5], 3% in experiment [6], 87% in [7] and 45% in experiment [8].

Take `Nc1ncnc2c1c(-c1ccc(Oc3ccccc3)cc1)cn2C1CCCC1`: the residual activity in experiment [1] is 102%; in [2] it was 98%; in experiment [3], 103%; in experiment [4] it was 103%; in experiment [9], 99%; in experiment [10] it was 91%. The residual activity worked out at 111% in experiment [5], 104% in experiment [6], 94% in [7] and 100% in experiment [8].

`COc1cc2nccc(Oc3ccc(NC(=S)NC(=O)c4ccccc4C)cc3)c2cc1OC`: the residual activity in experiment [1] is 99%; in [2], 99%; in experiment [9], 98%; in [10], 101%; in experiment [7] it was 98%; in [8], 101%.

As to `Cc1cc(C)c(/C=C2\C(=O)Nc3ccccc32)[nH]1`, the residual activity in experiment [1] was determined as 100%; in experiment [2] it was 104%.

As for `COc1ccc(Cl)cc1NC(=O)Nc1cc(C)nc2ccccc12`, the residual activity in experiment [1] and in [2] was 98% in each case.

As to `NC(=O)c1ccc(-c2nc(-c3ccc4c(c3)OCCO4)c(-c3ccccn3)[nH]2)cc1`, the residual activity in [1] came out at 90%; in experiment [2], 96%; in experiment [3], 124%; in [4], 121%; in experiment [7], 93%; in experiment [8], 100%.

For `COc1ccc2c(c1)c(C1=C(c3c[nH]c4ccccc34)C(=O)NC1=O)cn2CCCN(C)C`, the residual activity is -1% in [1]; 0% in experiment [2]; 4% in [3]; -1% in experiment [4]; 4% in experiment [9]; 3% in experiment [10]. The residual activity in experiment [5] is 3%; in experiment [6], 0%; in experiment [7], 3%; in experiment [8], -1%.

Turning to `CC(C)[C@H](CO)Nc1nc(Nc2cc(N)cc(Cl)c2)c2ncn(C(C)C)c2n1`, the residual activity in experiment [1] stood at 83%; in [2], 97%; in experiment [5] it was 94%; in [6], 80%; in [7], 93%; in [8], 72%.

Consider `CCCC(=O)Oc1ccc2[nH]c(C(=O)c3cc4ccccc4[nH]3)cc2c1`, for which the residual activity stood at 106% in [1]; 108% in [2]; 93% in [4]; 100% in experiment [9]; 101% in [7].

Turning to `O=C1NC(=O)c2c1c1c3ccccc3[nH]c1n1cncc21`, the residual activity in experiment [1] amounted to 97%; in [2], 84%; in experiment [5], 71%; in experiment [6] it was 56%; in experiment [7], 79%; in experiment [8], 70%.

With `CC(C)(C)c1nc2c3ccc(F)cc3c3c(=O)[nH]ccc3c2[nH]1`, the residual activity stood at 65% in experiment [1]; 62% in experiment [2]; 40% in experiment [5]; 46% in experiment [6]; 54% in experiment [7]; 63% in experiment [8].

Turning to `O=C1Cc2c([nH]c3ccc(Br)cc23)-c2ccccc2N1`, the residual activity in experiment [1] was 90%; in [2], 70%; in [10] it was 88%; in experiment [6], 93%; in experiment [7] it was 99%; in experiment [8], 93%.

For `Nc1nc(Nc2ccc(S(N)(=O)=O)cc2)nn1C(=O)c1c(F)cccc1F`, the residual activity in [1] came to 63%; in experiment [2] it was 18%; in experiment [10] it was 54%; in experiment [5], 61%; in experiment [6], 19%; in [7] it was 70%. Further, the residual activity in experiment [8] worked out at 23%.

Take `O=C(CCCc1ccc(-c2ccccc2F)cc1)Nc1ccc(O)cc1`: the residual activity in [1] was 106%; in experiment [2] it was 108%; in [3], 112%; in experiment [4], 108%; in experiment [9], 108%; in experiment [10], 101%. For the same compound, the residual activity in experiment [5] came out at 104%; in [6], 110%.

As for `O=C1Cc2c([nH]c3ccc([N+](=O)[O-])cc23)-c2ccccc2N1`, the residual activity in experiment [1] is 100%; in experiment [2] it was 105%.

Regarding `O=C1NC(=O)C(c2cn(CCCn3ccnc3)c3ccccc23)=C1Nc1ccccc1`, the residual activity in experiment [1] amounted to 6%; in experiment [2], 2%; in experiment [3], 19%; in [4] it was 2%; in experiment [9], 27%; in experiment [10] it was 6%. Also, the residual activity was 8% in experiment [5], 2% in experiment [6], 8% in experiment [7] and 2% in [8].

Take `COc1cc2c(cc1OC)-c1n[nH]c(Nc3cccc(F)c3)c1C2`: the residual activity came out at 104% in experiment [1]; 99% in [2]; 104% in experiment [3]; 108% in experiment [4]; 110% in [9]; 105% in experiment [10]. Moreover, the residual activity in experiment [5] came to 104%; in [6], 105%; in experiment [7] it was 102%; in experiment [8], 106%.

One may read the residual activity as the signal under treatment as a percentage of the control signal.

For the origin of these results see ChEMBL document CHEMBL2218924, “A broad activity screen in support of a chemogenomic map for kinase signalling research and drug discovery” (Biochem J, 2013).
